Source: PubChem BioAssay (several laboratories)
Mtb FBA inh: inhibits M. tuberculosis FBA enzyme | P9WQA3 | inhibition, % at 1 µM | purified M. tuberculosis FBA, fluorescence read-out | hit rate 2.3% among 360,000;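 further: 0% = vehicle and 100% = reference inhibitor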
Target sequence (P9WQA3 whole entry, looked up): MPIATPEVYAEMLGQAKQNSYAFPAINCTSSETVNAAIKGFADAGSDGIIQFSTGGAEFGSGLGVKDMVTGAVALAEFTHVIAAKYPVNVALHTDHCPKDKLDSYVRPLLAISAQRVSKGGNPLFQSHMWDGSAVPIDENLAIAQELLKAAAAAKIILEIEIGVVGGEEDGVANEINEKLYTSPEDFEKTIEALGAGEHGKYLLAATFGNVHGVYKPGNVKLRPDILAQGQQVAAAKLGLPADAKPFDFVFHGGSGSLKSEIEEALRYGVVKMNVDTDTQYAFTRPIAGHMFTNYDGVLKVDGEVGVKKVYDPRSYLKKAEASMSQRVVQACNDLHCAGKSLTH
PrPC surface inh: inhibitors of human cell surface prion protein PrPC | hit rate 0.43% among 370,000 | inhibition, % at 13.8 µM | P04156 | TR-FRET read-out; in the data active means inhibition above about 24%; further: 0% = median of the test wells and 100% = reference compound wells
Mtb hypoxia rep: inhibitors of hypoxia-regulated fluorescent reporter in Mycobacterium tuberculosis | M. tuberculosis hypoxia-regulated fluorescent reporter, fluorescence | hit rate 0.1% among 300,000 | fluorescence inhibition, % (test concentration not listed); in the data active means fluorescence inhibition mostly above about 23%, no sharp cut-off; inactive means mostly below about 17%
Y pestis TopoI: Y. pestis Topo-I inhibition via cleavage products. Y. pestis Topo-I cleavage product accumulation, plate reader. activity, % at 10 µM. hit rate 0.064% among 360,000. AID 504884; in the data active means activity above about 50%, passing the limit was not always enough
GDH-TPI counter-1: GDH-TPI coupled enzyme inhibition counter-screen. hit rate 1.2% among 360,000. inhibition, % at 4.8 µM. GDH-TPI coupled enzyme counterscreen, NADH absorbance. AID 588335; in the data active means inhibition above about 30%;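 further: 0% = DMSO wells and 100% = wells lacking the enzyme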
PrP 5UTR inh: inhibition of PrP 5' UTR reporter expression. AID 488862. inhibition, % (test concentration not listed). hit rate 0.35% among 340,000. cell-based PrP 5' UTR mRNA reporter, plate reader; in the data active means inhibition above about 52%; further: 0 = median of the neutral control wells
Mtb FBA inh conf: Mtb FBA inhibition, confirmed | hit rate 78% among 5,600 | AID 651616 | shares compounds with Mtb FBA inh | inhibition, % at 1 µM | purified M. tuberculosis FBA, fluorescence read-out;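 further: 0% = vehicle wells and 100% = reference inhibitor wells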
GDH-TPI counter-2: inhibits GDH-TPI coupling enzymes, flagging Mtb FBA hits. AID 652141. GDH-TPI coupled enzyme counterscreen, fluorescence. inhibition, % at 1 µM. hit rate 81% among 5,600. shares compounds with Mtb FBA inh; in the data active means inhibition above about 10%
GDH-TPI DR: counter-screen for M. tuberculosis FBA inhibitors: GDH-TPI dose response | shares compounds with Mtb FBA inh | GDH-TPI coupled enzyme assay, fluorescence, artifact counterscreen | IC50, µM | hit rate 79% among 170; call rule not given here
An asterisk follows results filed as active; · = no result given; + = active, no number. An excerpt weighted towards active compounds, which were near 3.8% of everything screened. Unless noted, no stated cut-off is given here; in the data, active means inhibition above about 27%; inactive means the rest.

SMILES	Mtb FBA inh	PrPC surface inh	Mtb hypoxia rep	Y pestis TopoI	GDH-TPI counter-1	PrP 5UTR inh	Mtb FBA inh conf	GDH-TPI counter-2	others
Cc1ccc(-c2ccc(C(=O)NCc3ccccc3)o2)c2ccccc12	61*	-3	10	32	11	-6	120*	74*
O=C(O)c1cn(-c2ccc(F)cc2)c2cc(N3CCNCC3)c(F)cc2c1=O	33*	-3	·	1	9	-4	170*	136*
Cc1nnc(N2C(=O)c3cccc4cccc(c34)C2=O)s1	16	-17	·	-1	13	-20	·	·
CCOc1ccc(Cl)cc1C=NNC(N)=O	·	·	-11	·	·	·	·	·
O=C(OCC(=O)N1CCN(c2ccccc2)CC1)c1ccccc1NCCO	100*	-4	3	9	19	-20	+	+
c1ccc(-c2oc3ncnc(NCCCN4CCOCC4)c3c2-c2ccccc2)cc1	48*	6	14	27	22	-5	-3	-1
CCCCC(c1nnnn1CCOC)N1CCN(CC)CC1 (stereo unspecified)	38*	-1	-5	4	9	-12	91*	62*
Cc1c(Cc2ccccc2)c(=O)oc2c(C)c(OC(C)C(=O)N[C@@H](Cc3ccccc3)C(=O)O)ccc12 (stereo partly specified)	68*	-2	·	1	10	-21	191*	160*
COc1cc(C=NNC(=O)c2cccc(NC(=O)c3ccccc3)c2)ccc1O	·	·	3	·	·	·	·	·
CCNC(=O)NC(=O)C(C)OC(=O)c1oc2ccc(OC)cc2c1C (stereo unspecified)	44*	9	2	7	22	-6	2	-5
CCC(=O)OC1C(OC(C)=O)[C@@]2(O)C(CC(O)C2(C)C)[C@](C)(O)C2CCC3C(O)[C@]12C[C@@]3(C)O (stereo partly specified)	·	·	-3	·	·	·	·	·
Cc1c(C=NNC(=O)c2cc(C(C)(C)C)[nH]n2)c2ccccc2n1C	·	·	11	·	·	·	·	·
CCCOc1ccc(CNC(=O)c2ccc3c(c2)N(CC)CCS3)cc1	75*	8	9	-6	1	-16	157*	99*
COc1cccc(-c2c(-c3cc(OC)cc(OC)c3)n(C)c3ccc(-c4cnc(OC)nc4)cc23)c1	4	-7	15	-3	-6	-18	·	·
Cc1ccccc1N(C(=O)c1snc(C(N)=O)c1N)C(C(=O)NCc1ccccc1)c1ccc(O)cc1 (stereo unspecified)	43*	3	1	2	13	-15	10	4
Cc1cc2oc(=O)cc(CN3CCOCC3)c2cc1C(C)C	-2	7	-1	-2	0	-5	·	·
CCc1cc(=O)oc2c(C)c(OCC(=O)N3C[C@H]4C[C@@H](C3)c3cccc(=O)n3C4)ccc12	6	0	·	1	14	-12	·	·
COc1ccc(CC(=O)Nc2ccc(-c3cn4cccc(C)c4n3)cc2)cc1OC	9	3	8	18	11	-1	·	·
Cc1ccn2cc(-c3cccc(NC(=O)C(C)C)c3)nc2c1	40*	4	-2	-6	10	-41	113*	87*
O=c1[nH]c(=O)n(Cc2ccccc2)c2nc(-c3ccco3)cc(C(F)(F)F)c12	27*	-2	9	3	2	-2	72*	64*
COc1cc2ccccc2cc1C(=O)Nc1ccc(C)cc1	4	-3	1	-4	3	-82	·	·
Nc1c(C(=O)NCCc2ccccc2)c2nc3ccccc3nc2n1CCN1CCOCC1	27*	-2	-5	1	5	-17	73*	53*
Cc1cccc2c1[nH]c1nc(NN=Cc3ccco3)nnc12	·	·	1	·	·	·	·	·
Nc1c(Cl)ncnc1NN=Cc1ccccn1	·	·	2	·	·	·	·	·
O=c1cc(-c2ccc(O)cc2)oc2cc(OC3OC(CO)C(O)C(O)C3OC3OC[C@](O)(CO)C3O)cc(O)c12 (stereo partly specified)	·	·	12	·	·	·	·	·
SMILES	Mtb FBA inh	PrPC surface inh	Mtb hypoxia rep	Y pestis TopoI	GDH-TPI counter-1	PrP 5UTR inh	Mtb FBA inh conf	GDH-TPI counter-2	others
COC(=O)C1=C(c2ccccc2OCc2ccccc2)CC2CCC1N2C(=O)NCCc1ccc(F)cc1 (stereo unspecified)	·	·	2	·	·	·	·	·
COc1cc2cc(CN(CCO)S(=O)(=O)c3ccccc3)c(=O)[nH]c2cc1OC	38*	9	-9	3	38*	-19	88*	71*
COCCNC(=O)N1C2CCC1C(C(=O)OC)=C(c1ccc(-c3ccccc3)c(F)c1)C2 (stereo unspecified)	·	·	-5	·	·	·	·	·
CCCCOC(=O)Nc1ccc2c(C)cc(=O)oc2c1	84*	2	1	-1	17	-70	7	2
CN1CCN(C(=O)c2cccc(-c3cnc4cnc(-c5ccccc5Oc5ccccc5)cn34)c2)CC1	36*	-6	·	21	5	·	113*	102*
CN(C)c1nc(OCCNC(=O)COc2ccccc2Cl)nc(N(C)C)n1	55*	-2	10	2	15	-15	+	189*
O=C(c1nc2nc(-c3ccccc3)cc(C(F)(F)F)n2n1)N1CCOCC1	19	-18	3	4	13	-13	·	·
Cc1cccn2c(=O)c3cc(C(=O)NC4CCCCC4)c(=N)n(Cc4ccc(F)cc4)c3nc12	31*	-8	-2	10	-1	-16	+	+
COc1ccc(OC)c(/C=C2\N=C(c3ccccc3)OC2=O)c1	0	0	5	8	8	-19	·	·
CCOc1ccccc1/C=C/c1cc(C(=O)O)c2ccccc2n1	29*	2	12	5	9	-35	91*	71*
Cc1c(CCC(=O)O)c(=O)oc2cc(OCc3cccc(Cl)c3)ccc12	91*	-3	-2	0	12	20	115*	109*
Cc1c(C)c2ccc(OCC(=O)NCCN3CCOCC3)cc2oc1=O	97*	2	9	1	6	-8	-6	-3
Cc1cccn2c(=O)c3cc(C(=O)N4CCOCC4)n(C)c3nc12	66*	-2	6	7	17	-13	-10	-11
COc1ccc(C=NNC(=O)c2cc(-c3cccn3C)n[nH]2)cc1OC	·	·	23	·	·	·	·	·
Cc1ccc(CNC(=O)c2ccc3c(c2)NC(=O)CS3)cc1	0	3	10	2	2	-10	·	·
Cc1cc(OC(C)C(=O)NCC(O)c2ccccc2)c2c(C)c(C)c(=O)oc2c1 (stereo unspecified)	50*	-4	-7	-10	11	-6	73*	45*
C(=NN1CCOCC1)c1nc(-c2ccccc2)n2ccccc12	·	·	-4	·	·	·	·	·
Cc1ccc(-n2c(=S)[nH]c3c(oc4ccccc43)c2=O)cc1C	-1	8	5	-3	1	-5	·	·
